Results filed as inconclusive are left out. Active and inactive are the calls of the source. Calls follow the shape of the dose curve; as a rule, active = well fitted curve in the direction sought with a large enough effect; inconclusive = small, poorly fitted or top-dose-only effect, or another doubt; inactive = no such curve, though single readings can be large; an effect the other way counts as inactive or inconclusive.
Columns and labels:
[1] = SDT Cancer Cell Toxicity qHTS against the NCATS CANVASS Library (AID 1347365); conditions: SDT dog glioma viability, ATP luminescence, 72 h; series mostly up to 46.1 µM; also: nearly all actives have a fitted effect of over 60% in size; also: potency is read from the fitted curve at half-maximal effect
Summary of the method: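 qHTS, SDT dog glioma line, 500 cells/well; cpds 11 pts; 72 hr, 37C, 5% CO2; CellTiterGlo ATP luminescence.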

[2] = G06 Cancer Cell Toxicity qHTS against the NCATS CANVASS Library (AID 1347368); conditions: G06 dog glioma cells, viability ATP luminescence, 72 h; series mostly up to 46.1 µM; also: nearly all actives have a fitted effect of over 60% in size; also: potency is read from the fitted curve at half-maximal effect
Summary of the method: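 Dog G06 glioma line, 500 cells/well; cpds pin-transferred, 11-pt; 72 hr, 37C/5% CO2; CellTiterGlo luminescence (ATP) endpoint.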

[3] = MCF7 Cancer Cell Toxicity qHTS against the NCATS CANVASS Library (AID 1347369); conditions: MCF7 viability, ATP luminescence (CellTiter-Glo), 72 h; also: potency is read from the fitted curve at half-maximal effect
Summary of the method: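 Cells seeded at 500/well, then compound pinned. Plates incubated 72 hr at 37C, 5% CO2. CellTiterGlo added; luminescence read.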

[4] = J3T Cancer Cell Toxicity qHTS against the NCATS CANVASS Library (AID 1347371); conditions: J3T dog glioma viability, ATP luminescence, 72 h; series mostly up to 46.1 µM
Summary of the method: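 Cells plated at 500 per well, compounds pin-transferred, plates incubated 72 hr at 37C, then CellTiterGlo added and luminescence read to measure ATP content.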

[5] = target: Nuclear receptor subfamily 1 group I member 3 (Homo sapiens) (UniProt Q14994); assay: qHTS for Constitutive Androstane Receptor (CAR) Antagonist screened against the NCATS CANVASS Library (AID 1347372); conditions: HepG2-hCAR-CYP2B6 luciferase, CITCO-stimulated antagonist mode; series mostly up to 46.1 µM;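 also: cells stimulated with 50 nM CITCO agonist so inhibition reflects antagonism; luciferase from CYP2B6 promoter reporter driven by hCAR in HepG2 cells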
Nuclear receptor subfamily 1 group I member 3 (Homo sapiens), sequence (Q14994 whole entry, looked up): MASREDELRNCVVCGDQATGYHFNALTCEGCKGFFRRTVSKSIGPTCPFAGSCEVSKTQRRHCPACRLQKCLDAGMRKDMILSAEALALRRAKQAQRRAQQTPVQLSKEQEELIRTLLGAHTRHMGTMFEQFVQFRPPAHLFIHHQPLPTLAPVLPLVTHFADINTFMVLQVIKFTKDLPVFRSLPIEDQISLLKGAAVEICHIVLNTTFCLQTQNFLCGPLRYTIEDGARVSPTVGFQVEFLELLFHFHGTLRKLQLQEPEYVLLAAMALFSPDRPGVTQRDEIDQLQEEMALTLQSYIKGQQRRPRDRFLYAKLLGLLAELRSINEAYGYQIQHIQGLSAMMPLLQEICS
From the text: Natural products and their derivatives continue to be wellsprings of nascent therapeutic potential. However, many laboratories have limited resources for biological evaluation, leaving their previously isolated or synthesized compounds largely or completely untested. To address this issue, the Canvass library of natural products was assembled (https://tripod.nih.gov/canvass), in collaboration with academic and industry researchers, for quantitative high-throughput screening (qHTS) across a diverse set of cell-based and biochemical assays. […] The library was formatted into 1536-well plates and evaluated in 50 qHTS (in an 11-pnt concentration series) bioassays with broad scope of disease-relevant mechanisms. The resulting data set from 50 different assays was then systematically analyzed to identify overall trends and specific natural products with interesting biological activities. […]
Material: A double-stable (hCAR and CYP2B6-2.2kb) transfected cell line, derived from human hepatoma (HepG2) cells, was utilized for the duration of the quantitative high-throughput screens. […] A first readout of fluorescence signal was acquired via the ViewLux (PerkinElmer) plate reader using a FITC dichroic mirror, excitation 405/10 nm filter, and emission 540/25 nm filter; and using 65 light energy, 1 second exposure, and 2x binning settings. […]

[6] = target: Luciferin 4-monooxygenase (Photinus pyralis) (UniProt P08659); assay: Firefly luciferase counterscreen qHTS: Assay Interference Panel against the NCATS CANVASS Library (AID 1347363); conditions: purified firefly luciferase, luminescence inhibition, 5 min; series mostly up to 57.5 µM
Luciferin 4-monooxygenase (Photinus pyralis), sequence (P08659 whole entry, looked up): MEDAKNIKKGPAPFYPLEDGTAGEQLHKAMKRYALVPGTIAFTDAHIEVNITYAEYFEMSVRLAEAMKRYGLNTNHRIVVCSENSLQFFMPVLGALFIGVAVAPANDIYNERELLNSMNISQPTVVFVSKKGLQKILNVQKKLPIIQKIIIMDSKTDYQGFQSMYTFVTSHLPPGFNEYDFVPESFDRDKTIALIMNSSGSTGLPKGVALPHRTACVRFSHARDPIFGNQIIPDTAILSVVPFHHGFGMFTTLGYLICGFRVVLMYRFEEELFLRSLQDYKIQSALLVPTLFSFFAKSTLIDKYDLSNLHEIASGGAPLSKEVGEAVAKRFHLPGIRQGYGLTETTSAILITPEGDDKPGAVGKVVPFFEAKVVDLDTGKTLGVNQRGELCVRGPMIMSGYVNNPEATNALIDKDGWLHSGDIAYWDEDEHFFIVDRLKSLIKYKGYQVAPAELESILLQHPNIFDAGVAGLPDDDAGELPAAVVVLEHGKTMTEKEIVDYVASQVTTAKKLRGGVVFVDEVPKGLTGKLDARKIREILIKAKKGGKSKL
Summary of the method: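 Purified P. pyralis luciferase (0.04 ug/mL, 4x reagent) added to Tris-acetate buffer with 0.013 mM D-luciferin, 0.013 mM ATP and 13.3 mM Mg-acetate; compounds preincubated 15 min, then luminescence read after 5 min, RT.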

[7] = KB-8-5-11 Cancer Cell Toxicity qHTS against the NCATS CANVASS Library (AID 1347364); conditions: KB-8-5-11 MDR cells viability, CellTiter-Glo, 72 h; series mostly up to 46.1 µM; also: nearly all actives have a fitted effect of over 75% in size
Summary of the method: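 Plate 500 KB-8-5-11 cells per well in DMEM + 10% FBS, add compounds by pin transfer, incubate 72 hr at 37C. Add CellTiter-Glo, wait 10 minutes at room temperature, read luminescence.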

[8] = KB-3-1 Cancer Cell Toxicity qHTS against the NCATS CANVASS Library (AID 1347366); conditions: KB-3-1 viability, CellTiter-Glo luminescence, 72 h; at 46.1 µM (top of the series); also: nearly all actives have a fitted effect of over 75% in size
Summary of the method: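 Luminescence from CellTiter-Glo (10 min, room temperature) measured KB-3-1 viability after 72 hr compound exposure at 37C. Cells were seeded at 500/well and tested in an 11-point series.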

[9] = qHTS for ATAD5 Agonist screened against the NCATS CANVASS Library (AID 1347367); conditions: HEK293T ATAD5-luciferase reporter, luminescence, 16 h; series mostly up to 46.1 µM;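 also: luciferase reporter driven by ATAD5 which rises upon DNA damage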
Summary of the method: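 HEK293T-ATAD5 luc reporter; 2000 cells/well; 5hr settle; cpd 11-pt qHTS; 16hr 37C 5% CO2 dark; viability by CellTiter-Fluor (AFC fluorescence); then luciferase luminescence, 30min RT.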

[10] = qHTS for ATAD5 Antagonist screened against the NCATS CANVASS Library (AID 1347370); conditions: HEK293T-ATAD5-luc, 5-FUrd stimulated, luminescence, 16 h; series mostly up to 46.1 µM;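 also: HEK293T cells carrying an ATAD5 luciferase reporter co-treated with 10 µM 5-fluorouridine; nearly all actives have a fitted effect of over 65% in size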
Summary of the method: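 HEK293T cells with stably integrated ATAD5-luciferase reporter, 2000/well, 5 h attachment; compounds plus 10 µM 5-fluorouridine, 16 h at 37 °C. Luciferase luminescence read, with CellTiter-Fluor viability read first.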

Measured: Potency

O=c1cc(-c2ccccc2)oc2c(O)c(O)ccc12
active: [1] 4.18 µM | [2] 9.35 µM | [3] 13.1 µM
inactive: [4] | [5]

O=C(O)c1cc(O)c(O)c(O)c1
inactive: [6] | [7] | [1] | [8] | [9] | [2] | [10] | [4] | [5]

— PubChem BioAssay (NCATS)
